Over roughly 16,000 sequences, “rpm ratio (pull-down/input)” has its median near 0.94; the highest 2% begin near 1.7. For the sample, the highest values were picked, then their nearest neighbours and some sequences at random.

The target of the experiment is T1, MBP-FoxP1dN (Mus musculus, UniProt P58462 326-579).
T1 sequence: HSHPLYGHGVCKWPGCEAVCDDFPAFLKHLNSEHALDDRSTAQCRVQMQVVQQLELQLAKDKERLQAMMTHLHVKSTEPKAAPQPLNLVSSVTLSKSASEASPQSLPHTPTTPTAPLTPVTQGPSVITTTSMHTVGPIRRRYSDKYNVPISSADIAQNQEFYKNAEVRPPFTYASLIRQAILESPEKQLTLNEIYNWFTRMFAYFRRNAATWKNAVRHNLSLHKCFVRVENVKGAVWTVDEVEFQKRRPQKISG
In words: PD-seq (MBP pull-down with sequencing); 20 mM Tris-HCl pH 7.5, 100 mM NaCl, 1.5 mM MgCl2, 0.4 uM protein, 0.1 uM dsDNA library, 30 min, room temperature, amylose pull-down; high values mean tight binding. Conditions: protein: recombinant; tags: His6-MBP; chain copies: 2; dsDNA, one strand shown. The method in brief:
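Amylose resin was used to capture complexes formed during 30 min at room temperature in Tris pH 7.5 buffer with NaCl and MgCl2 between 0.4 µM His6-MBP-tagged mouse FoxP3 or FoxP1 fragment lacking the N-terminus, expressed in E. coli, and 0.1 µM Klenow-filled double-stranded degenerate DNA library. After three washes, the DNA was released with proteinase K, barcoded by PCR and sequenced on Illumina. Binding is pooled-replicate reads-per-million enrichment, pull-down over input.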
As for “GATGATTGTTCTCCCAGCTGATGAATTTTCATATTCGAGTAAACAAATTTTCCTAATCTTTCTGTTCAAGCGCCATCTAC”, the binding signal is 1.06 RPM ratio (pull-down/input).

For the sequence “GATGATTGTTCTCCCAGCTGATGAATTTTTGACATCGAGTAAACAAATTTTCCTAATCTTTCTGTTCAAGCGCCATCTAC”, the binding signal is 1.09 RPM ratio (pull-down/input). As to “GATGATTGTTCTCCCAGCTGATGAATTGTTATTGTCGAGTAAACAAATTTTCCTAATCTTTCTGTTCAAGCGCCATCTAC”, the binding signal is 3.45 RPM ratio (pull-down/input).

As to “GATGATTGTTCTCCCAGCTGATGAATTTCTTATTTCGAGTAAACAAATTTTCCTAATCTTTCTGTTCAAGCGCCATCTAC”, the binding signal is 1.07 RPM ratio (pull-down/input). The same measure for “GATGATTGTTCTCCCAGCTGATGAATTGGAATATTCGAGTAAACAAATTTTCCTAATCTTTCTGTTCAAGCGCCATCTAC”: 0.93 RPM ratio (pull-down/input).

As to “GATGATTGTTCTCCCAGCTGATGAATTGCAAAGCTCGAGTAAACAAATTTTCCTAATCTTTCTGTTCAAGCGCCATCTAC”, the binding signal is 1.09 RPM ratio (pull-down/input). Regarding “GATGATTGTTCTCCCAGCTGATGAATTCGCACAATCGAGTAAACAAATTTTCCTAATCTTTCTGTTCAAGCGCCATCTAC”, the binding signal was 1.15 RPM ratio (pull-down/input). “GATGATTGTTCTCCCAGCTGATGAATTTATCCCTTCGAGTAAACAAATTTTCCTAATCTTTCTGTTCAAGCGCCATCTAC”: the binding signal was 1.05 RPM ratio (pull-down/input). Under “GATGATTGTTCTCCCAGCTGATGAATTAAAAACATCGAGTAAACAAATTTTCCTAATCTTTCTGTTCAAGCGCCATCTAC” stands 2.08 RPM ratio (pull-down/input). Under “GATGATTGTTCTCCCAGCTGATGAATTATTGTTGTCGAGTAAACAAATTTTCCTAATCTTTCTGTTCAAGCGCCATCTAC” stands 3.22 RPM ratio (pull-down/input); under “GATGATTGTTCTCCCAGCTGATGAATTGCAGCAATCGAGTAAACAAATTTTCCTAATCTTTCTGTTCAAGCGCCATCTAC”, 1.33 RPM ratio (pull-down/input); under “GATGATTGTTCTCCCAGCTGATGAATTTGCATCTTCGAGTAAACAAATTTTCCTAATCTTTCTGTTCAAGCGCCATCTAC”, 1.89 RPM ratio (pull-down/input). “GATGATTGTTCTCCCAGCTGATGAATTCTTTTTGTCGAGTAAACAAATTTTCCTAATCTTTCTGTTCAAGCGCCATCTAC”: the binding signal is 0.964 RPM ratio (pull-down/input).

Regarding “GATGATTGTTCTCCCAGCTGATGAATTTGCTTCTTCGAGTAAACAAATTTTCCTAATCTTTCTGTTCAAGCGCCATCTAC”, the binding signal is 1.02 RPM ratio (pull-down/input). The same measure for “GATGATTGTTCTCCCAGCTGATGAATTTGAGTGATCGAGTAAACAAATTTTCCTAATCTTTCTGTTCAAGCGCCATCTAC”: 0.906 RPM ratio (pull-down/input). In the case of “GATGATTGTTCTCCCAGCTGATGAATTTCCGAAGTCGAGTAAACAAATTTTCCTAATCTTTCTGTTCAAGCGCCATCTAC”, the binding signal is 0.787 RPM ratio (pull-down/input). Regarding “GATGATTGTTCTCCCAGCTGATGAATTTGGGGTGTCGAGTAAACAAATTTTCCTAATCTTTCTGTTCAAGCGCCATCTAC”, the binding signal was 0.832 RPM ratio (pull-down/input). The same measure for “GATGATTGTTCTCCCAGCTGATGAATTGGTCTGGTCGAGTAAACAAATTTTCCTAATCTTTCTGTTCAAGCGCCATCTAC”: 0.807 RPM ratio (pull-down/input).

As for “GATGATTGTTCTCCCAGCTGATGAATTGGTAGGCTCGAGTAAACAAATTTTCCTAATCTTTCTGTTCAAGCGCCATCTAC”, the binding signal was 0.819 RPM ratio (pull-down/input). Under “GATGATTGTTCTCCCAGCTGATGAATTAACCTGCTCGAGTAAACAAATTTTCCTAATCTTTCTGTTCAAGCGCCATCTAC” stands 0.79 RPM ratio (pull-down/input).

As for “GATGATTGTTCTCCCAGCTGATGAATTTTTTGGGTCGAGTAAACAAATTTTCCTAATCTTTCTGTTCAAGCGCCATCTAC”, the binding signal is 0.836 RPM ratio (pull-down/input). Under “GATGATTGTTCTCCCAGCTGATGAATTAAAAATGTCGAGTAAACAAATTTTCCTAATCTTTCTGTTCAAGCGCCATCTAC” stands 0.979 RPM ratio (pull-down/input); under “GATGATTGTTCTCCCAGCTGATGAATTCATACATTCGAGTAAACAAATTTTCCTAATCTTTCTGTTCAAGCGCCATCTAC”, 1.01 RPM ratio (pull-down/input); under “GATGATTGTTCTCCCAGCTGATGAATTACCGTGGTCGAGTAAACAAATTTTCCTAATCTTTCTGTTCAAGCGCCATCTAC”, 0.89 RPM ratio (pull-down/input). The same measure for “GATGATTGTTCTCCCAGCTGATGAATTGGTCGCGTCGAGTAAACAAATTTTCCTAATCTTTCTGTTCAAGCGCCATCTAC”: 1.03 RPM ratio (pull-down/input); for “GATGATTGTTCTCCCAGCTGATGAATTCAAGATCTCGAGTAAACAAATTTTCCTAATCTTTCTGTTCAAGCGCCATCTAC”: 0.814 RPM ratio (pull-down/input).

Consider “GATGATTGTTCTCCCAGCTGATGAATTGTTGGTGTCGAGTAAACAAATTTTCCTAATCTTTCTGTTCAAGCGCCATCTAC”, for which the binding signal is 1.8 RPM ratio (pull-down/input).

Regarding “GATGATTGTTCTCCCAGCTGATGAATTCTATTGTTCGAGTAAACAAATTTTCCTAATCTTTCTGTTCAAGCGCCATCTAC”, the binding signal is 1.99 RPM ratio (pull-down/input).

Take “GATGATTGTTCTCCCAGCTGATGAATTTTTTGCGTCGAGTAAACAAATTTTCCTAATCTTTCTGTTCAAGCGCCATCTAC”: the binding signal is 1.1 RPM ratio (pull-down/input). Under “GATGATTGTTCTCCCAGCTGATGAATTTTGGTATTCGAGTAAACAAATTTTCCTAATCTTTCTGTTCAAGCGCCATCTAC” stands 1.06 RPM ratio (pull-down/input); under “GATGATTGTTCTCCCAGCTGATGAATTAATGCGCTCGAGTAAACAAATTTTCCTAATCTTTCTGTTCAAGCGCCATCTAC”, 1.26 RPM ratio (pull-down/input). As for “GATGATTGTTCTCCCAGCTGATGAATTGAGTCAATCGAGTAAACAAATTTTCCTAATCTTTCTGTTCAAGCGCCATCTAC”, the binding signal is 1.01 RPM ratio (pull-down/input). With “GATGATTGTTCTCCCAGCTGATGAATTATCAATATCGAGTAAACAAATTTTCCTAATCTTTCTGTTCAAGCGCCATCTAC”, the binding signal is 1.96 RPM ratio (pull-down/input). The same measure for “GATGATTGTTCTCCCAGCTGATGAATTGTCTATTTCGAGTAAACAAATTTTCCTAATCTTTCTGTTCAAGCGCCATCTAC”: 1.31 RPM ratio (pull-down/input).

(Values after publication PMC12820563, “FoxP3 forms a head-to-head dimer in vivo and stabilizes its multimerization on adjacent microsatellites”.)
